# The whole screen tested about 16,000 compounds, of which about 260 (1.6%) were called active. Another 14% or so got no clear call; they are omitted. Calls follow the shape of the dose curve; as a rule, active = well fitted inhibition curve with a large enough effect; inconclusive = small, poorly fitted or top-dose-only effect; inactive = no such curve, though single readings can be large or run the other way. The sample as a whole holds a higher share of actives than the screen did. A structure can be active in one record and inactive in another. Where a SMILES comes first, the peptide text is derived from it. Bridges are numbered along the chain shown (N, C = ends). [ ]: non-standard residue; d: D form. The star is where a group is joined. X4 = CC[C@H](C)CCCCC(=O)*; Dab = NCC[C@H](N)C(=O)O
# Target: Rap guanine nucleotide exchange factor 4 (Homo sapiens) (UniProt Q8WZA2)
# Assay: Validation qHTS for antagonist of cAMP-regulated guanine nucleotide exchange factor 4 (EPAC2); also: nearly all actives have a fitted effect of over 40% in size
# Conditions: EPAC2 Rap1B BODIPY-GDP exchange, fluorescence; series mostly up to 112 µM; activity, negative = inhibition: at the top concentration
# Text: Principle Investigator: Xiaodong Cheng Ph.D. The University of Texas Medical Branch, […], TX MLPCN Grant: NS066510 In multi-cellular eukaryotic organisms, the effects of cAMP are transduced by two ubiquitously-expressed intracellular cAMP receptors, the classic protein kinase A/cAMP-dependent protein kinase (PKA/cAPK) and the more recently discovered exchange protein directly activated by cAMP/cAMP-regulated guanine nucleotide exchange factor (EPAC/cAMP-GEF). Both PKA and EPAC are ubiquitously expressed in all tissues, and an increase in intracellular cAMP levels will lead to the activation of both PKA and EPAC. Therefore, careful dissections of the individual role and relative contribution of EPAC and PKA within the overall cAMP signaling in various model systems are critical for further elucidating the mechanism of cAMP signaling. To date no EPAC-specific antagonists and agonist, as well as isoform-specific agonists have been reported, and developing EPAC-specific pharmacological probes to determine the physiological functions that EPAC play in the overall cAMP-mediated signaling remains a major challenge within the research field. Furthermore, identified regulators of EPAC may lead to new mechanism-based therapeutic strategies specifically targeting the EPAC / cAMP-signaling components as EPAC has been implicated to play important roles in major human pathological conditions such as diabetes, heart disease, and cancer. This qHTS will be used to screen the Molecular Libraries Small Molecule Repository (MLSMR) as a concentration-titration series using the NCGC unique quantitative screening (qHTS) platform to find activators for EPAC1. In addition, this assay will also be used as a counterscreen for the EPAC2 qHTS. This fluorescent based assay is developed and validated for EPAC1 that measures exchange using EPAC effector Rap1 complex with BODIPY-GDP, a GDP analog with a tethered fluorophores. Activators are identified by monitoring the change in fluorescence signal as the exchanged free BODIPY-GDP has a reduced fluorescence compared to Rap1-bound BODIPY-GDP. Increase in signal (activation) is the desired outcome for the EPAC1 agonist while no activity in this assay is desired for the EPAC2 agonist counterscreen. Reference: [1] de Rooij, J., Zwartkruis, F. J., Verheijen, M. H., Cool, R. H., Nijman, S. M., Wittinghofer, A., and Bos, J.L. (1998) Nature 396, 474-477.
# Briefly, three uL of reagents (100 nM EPAC2, 250 nM RAP1B-BODIPY-GDP, 50 uM GDP) were dispensed into a 1536-well Greiner black solid-bottom medium binding assay plate. Controls and test compounds (23 nL) were transferred to the plate via a Kalypsys pin tool equipped with a 1536-pin array. The plates were centrifuged at 1,000 rpm for 15 seconds followed by 5 minute incubation at room temperature. The assay plates were read at 5 minute intervals for 30 minutes in the ViewLux plate reader using 480nm excitation and 540nm emission filters. The results were normalized to the agonist positive control of 6.5 mM cAMP.
# Potency is read from the fitted curve at half-maximal effect.
# Sequence of Rap guanine nucleotide exchange factor 4 (Homo sapiens) (Q8WZA2 whole entry, looked up): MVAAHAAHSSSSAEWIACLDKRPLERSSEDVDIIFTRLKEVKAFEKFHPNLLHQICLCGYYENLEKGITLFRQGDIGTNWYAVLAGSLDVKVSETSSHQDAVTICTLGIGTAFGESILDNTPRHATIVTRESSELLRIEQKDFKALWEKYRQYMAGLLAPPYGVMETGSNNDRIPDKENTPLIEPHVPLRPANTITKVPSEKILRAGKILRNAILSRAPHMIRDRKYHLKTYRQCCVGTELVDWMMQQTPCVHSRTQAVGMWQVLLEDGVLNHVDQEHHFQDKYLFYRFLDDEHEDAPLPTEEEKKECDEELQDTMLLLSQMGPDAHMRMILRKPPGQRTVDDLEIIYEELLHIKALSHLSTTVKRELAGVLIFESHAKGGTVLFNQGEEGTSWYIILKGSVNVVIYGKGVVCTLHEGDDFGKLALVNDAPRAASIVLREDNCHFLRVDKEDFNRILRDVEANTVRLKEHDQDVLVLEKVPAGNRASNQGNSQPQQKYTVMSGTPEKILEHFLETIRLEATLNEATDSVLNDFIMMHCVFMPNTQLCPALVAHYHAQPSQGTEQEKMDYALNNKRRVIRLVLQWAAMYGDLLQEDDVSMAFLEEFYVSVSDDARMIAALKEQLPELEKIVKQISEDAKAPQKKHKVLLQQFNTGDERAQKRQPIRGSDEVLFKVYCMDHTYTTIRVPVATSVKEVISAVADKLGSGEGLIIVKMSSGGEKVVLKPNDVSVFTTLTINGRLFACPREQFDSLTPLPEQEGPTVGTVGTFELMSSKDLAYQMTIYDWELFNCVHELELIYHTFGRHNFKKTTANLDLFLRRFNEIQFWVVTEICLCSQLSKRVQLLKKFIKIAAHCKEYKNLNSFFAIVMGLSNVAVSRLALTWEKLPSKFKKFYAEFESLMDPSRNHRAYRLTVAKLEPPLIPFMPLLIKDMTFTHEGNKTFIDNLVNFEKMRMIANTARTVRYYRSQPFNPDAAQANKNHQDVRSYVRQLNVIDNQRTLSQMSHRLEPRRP
SMILES,"activity, negative = inhibition",Potency
COc1ccccc1CN1CC2(CCN(S(=O)(=O)c3ccccc3)CC2)C1,-22.4% (inactive),–
C/C=C(/C)C(=O)OC1Cc2c(ccc3ccc(=O)oc23)OC1(C)C (centres undefined),-12.9% (inactive),–
CS(=O)(=O)N1CCC2(CC1)CN(Cc1cc(C(F)(F)F)cc(C(F)(F)F)c1)C2,-30.3% (inactive),–
Nc1nc2[nH]c(=O)c(=O)[nH]c2c(=O)[nH]1,-5.47% (inactive),–
COCCn1c(=O)c(CCc2ccccc2)nc2cnc(N3CCNCC3)nc21,-12.2% (inactive),–
CN1C(=O)CN2CCc3ccccc3C2c2cc(Cl)ccc21 (centres undefined),-22.8% (inactive),–
O=C(c1ccco1)N1CCC2(CC1)CCN(c1ncccn1)CC2,-28.8% (inactive),–
Nc1nc2c(nc(Cl)n2C2OC(CO)C(O)C2O)c(=O)[nH]1 (centres undefined),-5.51% (inactive),–
c1ccc2cc(C3=NCCN3)ccc2c1,27.3% (inactive),–
COc1ccc2c(=O)cc(-c3ccccc3)oc2c1O,-30.4% (inactive),–
O=C(Nc1cccc(F)c1)N1CCC2(CC1)CCN(S(=O)(=O)c1ccccc1)CC2,–,inactive
COCCn1c(=O)c(-c2cccs2)nc2cncnc21,7.53% (inactive),–
CC1OC(OCC2OC(Oc3c(-c4ccc(O)c(O)c4)oc4cc(O)cc(O)c4c3=O)C(O)C(O)C2O)[C@@H](O)C(O)C1O (some centres undefined),-11.8% (inactive),–
CCOc1ccc2nc(N3CCCN(CCCn4cccn4)CC3)nc(C)c2c1,-5.1% (inactive),–
O=C1CCN(Cc2ccc(-c3ccccc3)cc2)CCN1Cc1ccccn1,-9.29% (inactive),–
CC1(C)O[C@@H]2C[C@@H]3[C@H]4C[C@@H](F)C5=CC(=O)C=C[C@]5(C)[C@@]4(F)[C@@H](O)C[C@]3(C)[C@]2(C(=O)CO)O1,-4.16% (inactive),–
CC(C)=CCN1CCC2(CCc3ccccc32)CC1,4.49% (inactive),–
O=S(O)CNc1ccc(S(=O)(=O)c2ccc(NCS(=O)O)cc2)cc1,-29.8% (inactive),–
CNc1ncnc2ccc(-c3cccc(NS(C)(=O)=O)c3)cc12,-7.28% (inactive),–
CC[C@H](C)CCCCC(=O)N[C@@H](CCN)C(=O)N[C@H](C(=O)N[C@@H](CCN)C(=O)N[C@H]1CCNC(=O)[C@@H]([C@H](C)O)NC(=O)[C@H](CCN)NC(=O)[C@H](CCN)NC(=O)[C@H](CC(C)C)NC(=O)[C@@H](CC(C)C)NC(=O)[C@H](CCN)NC1=O)[C@@H](C)O (X4-[Dab]T[Dab][Dab][Dab][dL]L[Dab][Dab][dT]; lactam 4-C),-25.8% [at 56.6 µM] (inactive),–
CC1(C)S[C@@H]2[C@H](NC(=O)COc3ccccc3)C(=O)N2C1C(=O)OCc1ccccc1 (some centres undefined),-12% (inactive),–
CC(=O)NC(=O)c1ccccc1O,23.4% (inactive),–
CN(C)c1ccc(-c2nc(NCCN3CCOCC3)c3ccccc3n2)cc1,-15% (inactive),–
CCNc1ncc2ncc(=O)n(CCc3ccccc3)c2n1,-6.79% (inactive),–
O=C(Nc1cccc(F)c1)N1CC2(CCN(C(=O)c3csnn3)CC2)C1,-28.5% (inactive),–
O=c1ccn([C@@H]2O[C@H](COP(=O)(O)OP(=O)(O)OP(=O)(O)O)[C@@H](O)[C@H]2O)c(=O)[nH]1,1.65% (inactive),–
C/C(Nc1ccc2oc(=O)ccc2c1)=C1/C(=O)CC2[C@@H]1C2(C)C (some centres undefined),25% (inactive),–

SMILES,"activity, negative = inhibition",Potency
COc1ccc2[nH]cc(CCNc3nc(-c4cccc(NS(C)(=O)=O)c4)nc4ccccc34)c2c1,-18.1% (inactive),–
Nc1nc2c(ncn2[C@@H]2O[C@H](COP(=O)(O)OP(=O)(O)OP(=O)(O)O)[C@@H](O)C2O)c(=O)[nH]1 (some centres undefined),13.3% (inactive),–
N#Cc1ccc(CN2CCCC3(CCN(C(=O)c4ccco4)CC3)C2)cc1,-18.6% (inactive),–
O=C(c1cccc(Cn2cccn2)c1)N1CCOc2c(cc(-c3csc4ccccc34)cc2OC2CCOC2)C1 (centres undefined),-25.5% (inactive),–
CC(=O)N1CCC2(CCCN(Cc3ccccc3)C2)CC1,-10.6% (inactive),–
CCCS(=O)(=O)NCc1c(C)ncc2c1CCN(C(=O)c1ccc(F)c(F)c1)C2,6.27% (inactive),–
Cc1ccc(-c2ccnc(-n3ncc(C(=O)N(C)Cc4cccc5ncccc45)c3C3CC3)n2)o1,5.35% (inactive),–
CC1(C)C=CC(=O)[C@]2(C)C1CC(=O)[C@]1(C)C2CC[C@@]2(C)C(c3ccoc3)OC(=O)C3OC321 (some centres undefined),-12.9% (inactive),–
C/C=C(\C)C(=O)O[C@H]1CC(C)=C2C(=O)C=C(C)C2[C@@H]2OC(=O)[C@@](C)(OC(=O)C=C(C)C)C21 (some centres undefined),-15.4% (inactive),–
COCCn1c(=O)c(-c2ccccc2)nc2cnc(N3CCOCC3)nc21,-0.915% (inactive),–
CC[C@H](C)CCCCC(=O)N[C@@H](CCN)C(=O)N[C@H](C(=O)N[C@@H](CCN)C(=O)N[C@H]1CCNC(=O)[C@H]([C@@H](C)O)NC(=O)[C@H](CCN)NC(=O)[C@H](CCN)NC(=O)[C@H](CC(C)C)NC(=O)[C@@H](CC(C)C)NC(=O)[C@H](CCN)NC1=O)[C@@H](C)O (X4-[Dab]T[Dab][Dab][Dab][dL]L[Dab][Dab]T; lactam 4-C),-6.87% (inactive),–
COc1cc(=O)n2c(c1C(=O)NC(C)c1ccco1)CCN(Cc1cc(C)cc(C)c1)CC2 (centres undefined),8.46% (inactive),–
COc1ccccc1CNc1ncnc2ccc(-c3c(C)noc3C)cc12,-16% (inactive),–
Oc1c(Cl)cc(Cl)c(Cl)c1Cc1c(O)c(Cl)cc(Cl)c1Cl,–,44.7 µM (active) and inactive
Cc1ccc2c(C)nc(N3CCCC(C(=O)NC(C)(C)CO)C3)nc2c1 (centres undefined),-14.6% (inactive),–
COc1ccc2c(c1)NC(=O)C2CC(=O)N1CCOc2c(cc(-c3cnc4ccccc4c3)cc2OC)C1 (centres undefined),-30.5% (inactive),–
CC(C)[C@@H]1NC(=O)[C@H](Cc2ccccc2)NC(=O)[C@@H](CC(=O)O)NC(=O)CNC(=O)[C@H](CCCNC(=N)N)NC1=O,-3.61% (inactive),–
Nc1ccccc1N,7.39% [at 239 µM] (inactive),–
COC1C[C@@H](O[C@@H]2C(C)C(=O)OC(C)C(C)C(O)C(C)C(=O)[C@@]3(CO3)CC(C)C(OC3OC(C)CC(N(C)C)C3O)C2C)OC(C)[C@@H]1O (some centres undefined),-7.54% (inactive),–
O=C(c1cccc(F)c1)N1CCC2(CC1)CCN(c1ccccc1)CC2,-18.3% (inactive),–
COc1ccc(NC(=O)N2CC3(CCN(C(C)=O)CC3)C2)cc1,-19.7% (inactive),–
CC(C)C1=CC2=CC[C@H]3[C@](C)(C(=O)O)CCC[C@]3(C)C2CC1 (some centres undefined),-21.5% (inactive),–
CCC1(C2CCN(Cc3cccnc3)CC2)NC(=O)N(CC2COc3ccccc3O2)C1=O (centres undefined),-20.3% (inactive),–
Cn1cc(-c2nc3cnc(N4CCNCC4)nc3n(CCC#N)c2=O)c2ccccc21,-18.2% (inactive),–
COc1ncc2nc(-c3ccc(Cl)cc3)c(=O)n(-c3ccccc3)c2n1,-19.4% (inactive),–
COc1ccccc1-c1ccnc(-n2ncc(C(=O)NCCCN3CCOCC3)c2C)n1,-2.97% (inactive),–
Cc1cccc(CNc2cc(-c3ccccc3Cl)ncn2)c1,-25.8% (inactive),–
